Source: PubChem BioAssay AID1159580 (chemical genetic matrix, 2015)
Several values for one entry are separate records, joined by “and”; a condition that tells them apart may be missing. Equal values may be shown once. Out of some 5,500 compounds screened, about 2,000 (36%) were called active. Another 18% or so got no clear call; they are omitted. No stated cut-off is given here; in the data, active means normalized growth mostly below about 0.91 (no sharp cut-off); inconclusive means no clear call, values can overlap the other calls; inactive means mostly above about 0.92. This is one part of the list.

Test: chemical genetic growth profiling, strain panel (AID 1159580);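 further: tested at 20 µM; growth read once vehicle control cultures reached saturation at 30 °C; 1 = growth at the plate median or of vehicle wells; lower values mean less growth of the strain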
Conditions: S. cerevisiae deletion strains, growth OD

Measured: normalized growth

CC1CNCCN1S(=O)(=O)c1cccc2cnccc12 (stereo unspecified)
inactive: locus YAL013W, strain DEP1, hits give low values 1.01 and 1 | locus YAL040C, strain CLN3, hits give low values 1.09 and 0.997 | locus YCL061C, strain MRC1 (second series), hits give low values 0.998 and 1.01 | locus YDR150W, strain NUM1, hits give low values 1 | locus YDR363W, strain ESC2, hits give low values 0.993 and 1.01 | locus YER002W, strain NOP16, hits give low values 0.988 and 1.01 | locus YGR078C, strain PAC10, hits give low values 1.01 | locus YMR263W, strain SAP30, hits give low values 1 | locus YNL153C, strain GIM3, hits give low values 0.991 | locus YNL175C, strain NOP13, hits give low values 0.996 and 0.999 | locus YNL197C, strain WHI3, hits give low values 1.01 | locus YNL224C, strain SQS1, hits give low values 1.02 | locus YNL322C, strain KRE1, hits give low values 0.999 | locus YOR083W, strain WHI5 (second series), hits give low values 1 and 1.03 | locus YPL055C, strain LGE1, hits give low values 1.01 | locus YPL241C, strain CIN2, hits give low values 0.996
